Experiment in all cases: universal protein binding microarray (PBM); transcription factors of Arabidopsis thaliana; high values mean tight binding
Holding throughout (conditions): protein: recombinant; tags: GST; chain copies: 2; dsDNA, one strand shown

In one experiment the target is T1, GST-ANAC092(1-176) (Arabidopsis thaliana, UniProt Q9FKA0 1-176).
T1 sequence: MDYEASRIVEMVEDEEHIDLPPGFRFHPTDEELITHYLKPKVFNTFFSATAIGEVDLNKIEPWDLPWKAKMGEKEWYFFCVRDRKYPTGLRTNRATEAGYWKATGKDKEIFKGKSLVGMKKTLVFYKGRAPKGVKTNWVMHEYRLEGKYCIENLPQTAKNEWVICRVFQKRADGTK
The procedure, abridged: (§1)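 GST-tagged NAC-domain, full-length or DNA-binding-domain proteins were induced in cells, with zinc acetate added for zinc-finger proteins. They were purified on glutathione–Sepharose 4B and quantified by A280 or anti-GST western blot. Each was applied at 200 to 500 nM final, in duplicate, to custom all-10-mer Agilent 4 × 180K arrays made double-stranded by primer extension, with gapped and ungapped 8-mers scored. Binding is the normalised enrichment score (E-score).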

The next experiment has as its target GST-NTL6(1-168) (Arabidopsis thaliana, UniProt Q9SCK6 1-168). The procedure, abridged:
as §1

In the next experiment the target is T2, GST-ANAC019 NAC domain (Arabidopsis thaliana, UniProt Q9C932 14-162).
T2 sequence: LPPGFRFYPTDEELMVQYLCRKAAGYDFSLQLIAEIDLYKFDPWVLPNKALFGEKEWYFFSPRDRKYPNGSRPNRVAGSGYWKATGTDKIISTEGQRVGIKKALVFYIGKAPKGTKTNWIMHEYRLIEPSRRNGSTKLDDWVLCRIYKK
The procedure, abridged: as §1

The target in a further experiment is T3, GST-ANAC055(1-171) (Arabidopsis thaliana, UniProt Q9LDY8 1-171).
T3 sequence: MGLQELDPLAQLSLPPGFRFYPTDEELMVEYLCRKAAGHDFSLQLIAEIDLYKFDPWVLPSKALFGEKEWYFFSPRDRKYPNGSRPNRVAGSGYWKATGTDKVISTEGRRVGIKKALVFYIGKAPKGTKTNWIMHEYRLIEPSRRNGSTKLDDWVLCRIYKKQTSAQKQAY
The procedure, abridged:
as §1

Another experiment deals with T4, GST-ATAF1 NAC domain (Arabidopsis thaliana, UniProt Q39013 7-158).
T4 sequence: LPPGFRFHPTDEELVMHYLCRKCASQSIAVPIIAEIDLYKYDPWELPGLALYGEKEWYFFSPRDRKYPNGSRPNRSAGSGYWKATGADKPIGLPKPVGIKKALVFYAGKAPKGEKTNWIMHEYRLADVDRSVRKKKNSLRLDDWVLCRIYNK
The procedure, abridged:
as §1

Experiment [1] addresses T5, GST-ANAC092(1-285) full length (Arabidopsis thaliana, UniProt Q9FKA0 1-285).
T5 sequence: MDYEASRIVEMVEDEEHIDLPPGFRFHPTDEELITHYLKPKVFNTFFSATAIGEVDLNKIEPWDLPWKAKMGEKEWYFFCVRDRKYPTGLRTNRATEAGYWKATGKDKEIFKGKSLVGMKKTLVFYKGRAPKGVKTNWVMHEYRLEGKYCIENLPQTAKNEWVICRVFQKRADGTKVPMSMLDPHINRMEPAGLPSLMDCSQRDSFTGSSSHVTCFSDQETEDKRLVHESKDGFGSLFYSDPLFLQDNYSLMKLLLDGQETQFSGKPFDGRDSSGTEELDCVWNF
The procedure, abridged:
as §1

A further experiment concerns the target T6, GST-NAP(1-166) (Arabidopsis thaliana, UniProt O49255 1-166).
T6 sequence: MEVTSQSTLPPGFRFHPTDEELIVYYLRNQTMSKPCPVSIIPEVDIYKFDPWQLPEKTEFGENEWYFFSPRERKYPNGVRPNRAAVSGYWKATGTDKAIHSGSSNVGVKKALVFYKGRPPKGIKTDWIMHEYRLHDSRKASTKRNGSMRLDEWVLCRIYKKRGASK
The procedure, abridged:
as §1

The target in a further experiment is T7, GST-NST2(1-184) (Arabidopsis thaliana, UniProt Q9M274 1-184).
T7 sequence: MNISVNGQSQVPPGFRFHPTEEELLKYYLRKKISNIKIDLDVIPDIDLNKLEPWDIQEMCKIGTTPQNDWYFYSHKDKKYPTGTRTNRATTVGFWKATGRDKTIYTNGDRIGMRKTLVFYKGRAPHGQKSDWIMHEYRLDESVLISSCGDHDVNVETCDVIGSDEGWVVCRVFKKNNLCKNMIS
In a few lines: as §1

The next experiment has as its target T8, GST-NTL8 NAC domain (Arabidopsis thaliana, UniProt Q9XIN7 14-156).
T8 sequence: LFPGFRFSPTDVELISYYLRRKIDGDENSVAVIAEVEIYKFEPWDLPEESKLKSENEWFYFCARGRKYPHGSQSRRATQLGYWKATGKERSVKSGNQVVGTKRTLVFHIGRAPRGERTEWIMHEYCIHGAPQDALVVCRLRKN
The procedure, abridged:
as §1

The target in another experiment is T9, GST-SND1(1-203) (Arabidopsis thaliana, UniProt Q9LPI7 1-203).
T9 sequence: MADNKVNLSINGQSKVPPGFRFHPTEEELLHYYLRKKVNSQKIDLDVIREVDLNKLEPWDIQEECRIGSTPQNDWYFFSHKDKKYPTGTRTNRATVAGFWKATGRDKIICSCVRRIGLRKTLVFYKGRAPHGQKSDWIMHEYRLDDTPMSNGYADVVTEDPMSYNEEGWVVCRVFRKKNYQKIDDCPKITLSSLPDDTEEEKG
The procedure, abridged: as §1

A further experiment deals with T10, GST-VND3 NAC domain (Arabidopsis thaliana, UniProt Q9FH59 12-162).
T10 sequence: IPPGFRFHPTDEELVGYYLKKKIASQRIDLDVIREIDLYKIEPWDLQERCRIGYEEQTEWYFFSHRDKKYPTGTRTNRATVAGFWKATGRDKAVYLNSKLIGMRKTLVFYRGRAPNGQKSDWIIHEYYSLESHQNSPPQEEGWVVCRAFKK
The procedure, abridged: as §1

The target of the next experiment is T11, GST-VND7 NAC domain (Arabidopsis thaliana, UniProt Q9C8W9 9-158).
T11 sequence: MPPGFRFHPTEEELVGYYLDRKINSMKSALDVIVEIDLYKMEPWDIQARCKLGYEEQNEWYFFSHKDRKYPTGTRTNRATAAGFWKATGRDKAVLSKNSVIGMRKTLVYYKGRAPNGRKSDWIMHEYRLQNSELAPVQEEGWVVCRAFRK
The procedure, abridged:
as §1

GST-NTL6(1-168), sequence (Q9SCK6 1-168): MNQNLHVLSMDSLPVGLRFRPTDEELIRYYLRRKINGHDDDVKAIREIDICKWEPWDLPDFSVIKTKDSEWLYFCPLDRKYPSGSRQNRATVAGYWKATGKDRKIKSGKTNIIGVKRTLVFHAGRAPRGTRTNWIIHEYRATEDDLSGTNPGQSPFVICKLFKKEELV

With AAGCAAAG, the binding signal was 0.302 E-score with GST-ANAC092(1-176); 0.342 E-score with GST-NTL6(1-168); 0.176 E-score with GST-ANAC019 NAC domain; 0.125 E-score with GST-ANAC055(1-171); 0.0761 E-score in the experiment with GST-ATAF1 NAC domain; 0.369 E-score in experiment [1]. Further, the binding signal worked out at 0.11 E-score in the experiment with GST-NAP(1-166); 0.278 E-score with GST-NST2(1-184); 0.222 E-score in the experiment with GST-NTL8 NAC domain; 0.403 E-score with GST-SND1(1-203); 0.198 E-score with GST-VND3 NAC domain; 0.25 E-score in the experiment with GST-VND7 NAC domain.
Take AATTCCGT: the binding signal amounted to 0.274 E-score with GST-ANAC092(1-176); 0.169 E-score in the experiment with GST-NTL6(1-168); 0.456 E-score with GST-ANAC019 NAC domain; 0.429 E-score with GST-ANAC055(1-171); 0.358 E-score in the experiment with GST-ATAF1 NAC domain; 0.247 E-score in experiment [1]. Besides, the binding signal was found to be 0.379 E-score in the experiment with GST-NAP(1-166); 0.179 E-score in the experiment with GST-NST2(1-184); 0.105 E-score in the experiment with GST-NTL8 NAC domain; 0.122 E-score with GST-SND1(1-203); 0.414 E-score with GST-VND3 NAC domain; 0.382 E-score with GST-VND7 NAC domain.
On to GTACGCAA, for which the binding signal with GST-ANAC092(1-176) stood at 0.482 E-score; with GST-NTL6(1-168) it was 0.121 E-score; with GST-ANAC019 NAC domain it was 0.445 E-score; in the experiment with GST-ANAC055(1-171), 0.411 E-score; in the experiment with GST-ATAF1 NAC domain, 0.407 E-score; in experiment [1], 0.487 E-score. Further, the binding signal came out at 0.456 E-score in the experiment with GST-NAP(1-166); 0.394 E-score with GST-NST2(1-184); 0.0545 E-score with GST-NTL8 NAC domain; 0.47 E-score with GST-SND1(1-203); 0.413 E-score in the experiment with GST-VND3 NAC domain; 0.437 E-score with GST-VND7 NAC domain.
With GTTAAGCA, the binding signal turned out to be 0.131 E-score with GST-ANAC092(1-176); 0.408 E-score in the experiment with GST-NTL6(1-168); 0.0907 E-score in the experiment with GST-ANAC019 NAC domain; 0.0654 E-score in the experiment with GST-ANAC055(1-171); 0.119 E-score in the experiment with GST-ATAF1 NAC domain; 0.153 E-score in experiment [1]. The binding signal in the experiment with GST-NST2(1-184) turned out to be 0.209 E-score; in the experiment with GST-SND1(1-203), 0.223 E-score; with GST-VND3 NAC domain, 0.143 E-score; in the experiment with GST-VND7 NAC domain, 0.0676 E-score.
Take AAGTAATC: the binding signal with GST-ANAC092(1-176) worked out at 0.348 E-score; with GST-NTL6(1-168) it was 0.414 E-score; with GST-ANAC019 NAC domain it was 0.144 E-score; in the experiment with GST-ANAC055(1-171) it was 0.154 E-score; with GST-ATAF1 NAC domain it was 0.22 E-score; in experiment [1], 0.37 E-score. Moreover, the binding signal stood at 0.285 E-score in the experiment with GST-NST2(1-184); 0.328 E-score with GST-NTL8 NAC domain; 0.347 E-score in the experiment with GST-SND1(1-203); 0.188 E-score with GST-VND3 NAC domain; 0.136 E-score with GST-VND7 NAC domain.
Consider ACTTAACC, for which the binding signal with GST-ANAC092(1-176) was 0.197 E-score; in the experiment with GST-NTL6(1-168), 0.402 E-score; with GST-ANAC019 NAC domain, 0.17 E-score; with GST-ANAC055(1-171) it was 0.115 E-score; in the experiment with GST-ATAF1 NAC domain, 0.132 E-score; in experiment [1] it was 0.186 E-score. In addition, the binding signal amounted to 0.164 E-score in the experiment with GST-NST2(1-184); 0.243 E-score with GST-NTL8 NAC domain; 0.221 E-score with GST-SND1(1-203); 0.203 E-score in the experiment with GST-VND3 NAC domain; 0.209 E-score with GST-VND7 NAC domain.
As to GTTTCGTA, the binding signal with GST-ANAC092(1-176) amounted to 0.375 E-score; with GST-NTL6(1-168), 0.0501 E-score; with GST-ANAC019 NAC domain, 0.0919 E-score; with GST-ANAC055(1-171) it was 0.15 E-score; with GST-ATAF1 NAC domain, 0.173 E-score; in experiment [1], 0.405 E-score. Also, the binding signal in the experiment with GST-NAP(1-166) was determined as 0.185 E-score; in the experiment with GST-NST2(1-184) it was 0.163 E-score; with GST-NTL8 NAC domain, 0.0561 E-score; with GST-SND1(1-203) it was 0.318 E-score; with GST-VND3 NAC domain it was 0.293 E-score; with GST-VND7 NAC domain, 0.124 E-score.
